Read-out in assay [1]: Transforming growth factor beta 1 (TGFb1), TGFB1 (gene 7040)
The assay can be described thus: BSK_KF3CT_TGFb1: BioMAP Diversity Plus: KF3CT Assay for Transforming growth factor beta 1 (TGFb1) Biomarker Activity (AID 2283072). The following applies: primary human keratinocytes with fibroblasts; actives raise or lower the signal. Summed up: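 Human keratinocyte/foreskin fibroblast co-culture; TGF-b1 measured by ELISA 24 h after dosing, fitted bidirectionally versus DMSO. Cytotoxicity checked in parallel cultures by total protein (SRB staining, 560 nm).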

Read-out in assay [2]: Matrix Metallopeptidase 9 (MMP9), MMP9 (gene 4318)
The assay can be described thus: BSK_KF3CT_MMP9: BioMAP Diversity Plus: KF3CT Assay for Matrix Metallopeptidase 9 (MMP9) Biomarker Activity (AID 2283074). The following applies: primary human keratinocytes with fibroblasts; actives raise or lower the signal. An outline of the steps: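 Human keratinocyte and foreskin fibroblast co-culture exposed to chemicals for 24 h; MMP9 biomarker measured by ELISA, bidirectional fitting relative to DMSO; cytotoxicity tracked by SRB total protein staining in parallel cultures.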

Read-out in assay [3]: urokinase plasminogen activator (uPA), PLAU (gene 5328)
Put plainly: BSK_KF3CT_uPA: BioMAP Diversity Plus: KF3CT Assay for urokinase plasminogen activator (uPA) Biomarker Activity (AID 2283075). The note with it: primary human keratinocytes with fibroblasts; actives raise or lower the signal. Summed up:
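Primary human keratinocyte/foreskin fibroblast co-culture exposed to chemical; uPA measured by ELISA at 24 h. Bidirectional fit versus DMSO, with parallel SRB total-protein staining for cytotoxicity.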

Read-out in assay [4]: CD40, CD40 (gene 958)
The assay can be described thus: BSK_LPS_CD40: BioMAP Diversity Plus: LPS Assay for CD40 Biomarker Activity (AID 2283076). The following applies: primary human HUVEC with PBMC; actives raise or lower the signal. An outline of the steps:
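ELISA readout of CD40 in HUVEC/PBMC co-culture (BSK_LPS system), 24 h post-dosing; bidirectional curve fit, DMSO baseline; parallel SRB total-protein staining for cytotoxicity.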

Read-out in assay [5]: E-selectin (Homo sapiens) (UniProt P16581)
Put plainly: BSK_LPS_Eselectin: BioMAP Diversity Plus: LPS Assay for Eselectin Biomarker Activity (AID 2283077). The following applies: primary human HUVEC with PBMC; actives raise or lower the signal. Summed up:
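ELISA readout of E-selectin, 24 h post-dose, HUVEC + PBMC co-culture (LPS system). Gain or loss of signal vs DMSO baseline, bidirectional fit.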

Assay [6] in a line: BSK_LPS_SRB: Viability Assessment in the BioMAP Diversity Plus: LPS Assay (AID 2283079).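 Further: total protein by sulforhodamine B absorbance as a cytotoxicity measure; measured one day after compound addition; fitted in both directions against DMSO so loss or gain of signal counts.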 The note with it: primary human HUVEC with PBMC. Summed up: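 HUVEC + PBMC co-culture, LPS-stimulated; compound 24 h. 10% TCA fix, 0.1% SRB stain, A560. Bidirectional fit vs DMSO.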
Read-out in assay [7]: Interleukin-1 alpha (IL1a), IL1A (gene 3552)
Put plainly: BSK_LPS_IL1a: BioMAP Diversity Plus: LPS Assay for Interleukin-1 alpha (IL1a) Biomarker Activity (AID 2283080). The following applies: primary human HUVEC with PBMC; actives raise or lower the signal. An outline of the steps:
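HUVEC/PBMC co-culture, LPS system; 24 h after dosing; IL-1a by ELISA; gain or loss of signal fitted bidirectionally vs DMSO baseline.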

Read-out in assay [8]: Monocyte Chemoattractant Protein-1 (MCP1), CCL2 (gene 6347)
The assay can be described thus: BSK_LPS_MCP1: BioMAP Diversity Plus: LPS Assay for Monocyte Chemoattractant Protein-1 (MCP1) Biomarker Activity (AID 2283081). The note with it: primary human HUVEC with PBMC; actives raise or lower the signal. An outline of the steps:
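ELISA read-out of MCP-1 after 24 h chemical dosing of a human umbilical vein endothelial cell/peripheral blood mononuclear cell co-culture stimulated with LPS. Gain or loss of signal fitted relative to DMSO controls.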

Assay [9] in a line: BSK_LPS_PGE2: BioMAP Diversity Plus: LPS Assay for Prostaglandin E2 (PGE2) Biomarker Activity (AID 2283082). The following applies: primary human HUVEC with PBMC; actives raise or lower the signal. An outline of the steps:
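HUVEC plus human PBMC co-culture stimulated with LPS; secreted PGE2 quantified by ELISA 24 h after chemical dosing. Activity fitted bidirectionally against DMSO baseline; parallel SRB staining (0.1% SRB after 10% TCA fixation, 560 nm) flags overt cytotoxicity.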

Read-out in assay [10]: Macrophage colony-stimulating factor (MCSF), CSF1 (gene 1435)
Put plainly: BSK_LPS_MCSF: BioMAP Diversity Plus: LPS Assay for Macrophage colony-stimulating factor (MCSF) Biomarker Activity (AID 2283083). The following applies: primary human HUVEC with PBMC; actives raise or lower the signal. Summed up:
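HUVEC + PBMC co-culture (human primary), 24 h post-dose; M-CSF by ELISA; gain/loss of signal fitted bidirectionally vs DMSO baseline.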

Read-out in assay [11]: Tissue Factor, F3 (gene 2152)
Put plainly: BSK_LPS_TissueFactor: BioMAP Diversity Plus: LPS Assay for Tissue Factor Biomarker Activity (AID 2283084). The note with it: primary human HUVEC with PBMC; actives raise or lower the signal. Summed up:
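HUVEC/PBMC co-culture, LPS-activated; CD142 ELISA read 24 h post-dose; bidirectional curve fit vs DMSO negative control.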

Read-out in assay [12]: Vascular cell adhesion molecule 1 (VCAM1), VCAM1 (gene 7412)
Put plainly: BSK_LPS_VCAM1: BioMAP Diversity Plus: LPS Assay for Vascular cell adhesion molecule 1 (VCAM1) Biomarker Activity (AID 2283086). The note with it: primary human HUVEC with PBMC; actives raise or lower the signal. An outline of the steps: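 Human umbilical vein endothelial cells co-cultured with PBMC and stimulated with LPS; VCAM-1 measured by ELISA 24 h after dosing. Bidirectional curve fitting against DMSO baseline; cytotoxicity tracked in parallel by SRB total-protein staining.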

Read-out in a further assay: CD38, CD38 (gene 952)
Put plainly: BSK_SAg_CD38: BioMAP Diversity Plus: SAg Assay for CD38 Biomarker Activity (AID 2283087). The following applies: primary human HUVEC with PBMC; actives raise or lower the signal. An outline of the steps: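 Human HUVEC plus PBMC co-culture stimulated with superantigen; CD38 measured by ELISA 24 h after chemical dosing. Fluorescence read-out, bidirectional fit against DMSO; cytotoxicity tracked in parallel by SRB and Alamar Blue.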

Read-out in assay [13]: CD40, CD40 (gene 958)
Put plainly: BSK_SAg_CD40: BioMAP Diversity Plus: SAg Assay for CD40 Biomarker Activity (AID 2283088). The note with it: primary human HUVEC with PBMC; actives raise or lower the signal. An outline of the steps:
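HUVEC/PBMC co-culture, 24 h post-dose; CD40 by ELISA, fluorescence intensity; bidirectional fit vs DMSO negative control.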

Read-out in another assay: CD69, CD69 (gene 969)
The assay can be described thus: BSK_SAg_CD69: BioMAP Diversity Plus: SAg Assay for CD69 Biomarker Activity (AID 2283089). The following applies: primary human HUVEC with PBMC; actives raise or lower the signal. Summed up: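 ELISA, fluorescence read-out: CD69 on human umbilical vein endothelial cell + PBMC co-culture, 24 h post-dosing. Gain or loss of signal fitted bidirectionally against DMSO baseline.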

Read-out in assay [14]: Monocyte Chemoattractant Protein-1 (MCP1), CCL2 (gene 6347)
The assay can be described thus: BSK_SAg_MCP1: BioMAP Diversity Plus: SAg Assay for Monocyte Chemoattractant Protein-1 (MCP1) Biomarker Activity (AID 2283090). The note with it: primary human HUVEC with PBMC; actives raise or lower the signal. Summed up:
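MCP-1 levels in the endothelial–PBMC SAg co-culture were quantified by ELISA at 24 h post-dosing; both increases and decreases versus DMSO scored. Cytotoxicity monitored by SRB total protein in parallel cultures.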

Read-out in assay [15]: E-selectin (Homo sapiens) (UniProt P16581)
Put plainly: BSK_SAg_Eselectin: BioMAP Diversity Plus: SAg Assay for Eselectin Biomarker Activity (AID 2283091). The note with it: primary human HUVEC with PBMC; actives raise or lower the signal. Summed up: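 E-selectin ELISA readout at 24 h post-dosing in human umbilical vein endothelial cell/PBMC co-culture; gain or loss of signal fitted relative to DMSO baseline.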

Read-out in assay [16]: C-C motif chemokine 2 (Homo sapiens) (UniProt P13500)
Put plainly: BSK_KF3CT_MCP1: BioMAP Diversity Plus: KF3CT Assay for Monocyte Chemoattractant Protein 1 (MCP1/CCL2) Biomarker Activity (AID 2283073). The note with it: primary human keratinocytes with fibroblasts; actives raise or lower the signal. Summed up:
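KF3CT skin co-culture (keratinocytes/foreskin fibroblasts), 24 h post-dose; MCP-1 by ELISA; gain/loss of signal fit bidirectionally vs DMSO baseline.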

Read-out in assay [17]: Tumor necrosis factor (Homo sapiens) (UniProt P01375)
Put plainly: BSK_LPS_TNFa: BioMAP Diversity Plus: LPS Assay for Tumour Necrosis Factor alpha (TNFa) Biomarker Activity (AID 2283085). The following applies: primary human HUVEC with PBMC; actives raise or lower the signal. Summed up:
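Human umbilical vein endothelial cells co-cultured with PBMC and stimulated with LPS. TNFa was measured by ELISA 24 h after chemical dosing, fitted bidirectionally relative to DMSO.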

Some compounds were tested as several samples or in several runs, with calls that do not always agree. Activity calls are given as the source filed them. How the source made its calls: active means hit-call score of the fitted dose curve at least 0.9, where 1 is the maximum; inactive means score below 0.9.

Chain of E-selectin (Homo sapiens) (P16581 whole entry, looked up): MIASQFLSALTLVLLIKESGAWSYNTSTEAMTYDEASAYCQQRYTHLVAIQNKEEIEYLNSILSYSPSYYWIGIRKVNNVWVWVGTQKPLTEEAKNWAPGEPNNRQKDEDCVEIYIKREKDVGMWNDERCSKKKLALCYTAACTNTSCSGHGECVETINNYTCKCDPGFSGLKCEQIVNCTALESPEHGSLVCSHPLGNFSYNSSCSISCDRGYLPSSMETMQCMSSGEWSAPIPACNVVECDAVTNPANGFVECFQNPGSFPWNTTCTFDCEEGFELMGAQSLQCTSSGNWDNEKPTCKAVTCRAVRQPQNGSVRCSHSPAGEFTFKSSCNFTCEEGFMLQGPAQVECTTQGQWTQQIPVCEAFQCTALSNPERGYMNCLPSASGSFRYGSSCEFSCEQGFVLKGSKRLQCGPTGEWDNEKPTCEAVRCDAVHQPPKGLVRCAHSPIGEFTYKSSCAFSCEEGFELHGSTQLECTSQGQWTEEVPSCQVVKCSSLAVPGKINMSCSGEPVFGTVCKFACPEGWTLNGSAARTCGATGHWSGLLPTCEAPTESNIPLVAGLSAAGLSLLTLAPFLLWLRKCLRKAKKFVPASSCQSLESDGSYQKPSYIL
Chain of Tumor necrosis factor (Homo sapiens) (P01375 whole entry, looked up): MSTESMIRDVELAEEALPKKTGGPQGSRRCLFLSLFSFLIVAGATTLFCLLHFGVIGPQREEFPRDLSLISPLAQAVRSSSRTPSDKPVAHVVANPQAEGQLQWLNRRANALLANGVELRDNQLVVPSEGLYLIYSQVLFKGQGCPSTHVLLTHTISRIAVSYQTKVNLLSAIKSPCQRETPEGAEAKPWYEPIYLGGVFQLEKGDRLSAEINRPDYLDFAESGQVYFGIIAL

With `S=C(S)NCCNC(=S)S.[Mn+2].[S-]C([S-])=NCCN=C([S-])[S-].[Zn+2]`, the outcome is “inactive” in assay [1]; “inactive” in [2]; “inactive” in assay [3]; “inactive” with CD40, CD40 (gene 958) [4]; “inactive” in [5]; “inactive” in assay [6]. In addition, the result in assay [7], in [8], in assay [9], in assay [10], in [11] and in assay [12] was inactive. Further, the outcome in the assay with CD38, CD38 (gene 952) was “inactive”; with CD40, CD40 (gene 958) [13], “inactive”; with CD69, CD69 (gene 969), “inactive”; in [14], “inactive”; in assay [15], “inactive”. In addition, the AC50 (as a rule, the concentration at which the activity in the assay is half-maximal) in assay [12] is 8.85 µM (active); in assay [15], 12.4 µM (active).

Turning to `COC(=O)c1ccc(I)cc1S(=O)(=O)NC(=O)Nc1nc(C)nc(OC)n1`, the outcome is “inactive” in assay [1]; “inactive” in assay [16]; “inactive” in assay [2]; “inactive” in the assay with CD40, CD40 (gene 958) [4]; “inactive” in assay [5]; “inactive” in assay [6]. The result in assay [7], in assay [8], in assay [9], in [10], in assay [11] and in [17] was inactive. The outcome in [12] was “inactive”; with CD38, CD38 (gene 952), “inactive”; in the assay with CD40, CD40 (gene 958) [13], “inactive”; with CD69, CD69 (gene 969) it was “inactive”; in assay [14], “inactive”; in assay [15], “inactive”.

For `CCSC(=O)N(CC(C)C)CC(C)C`, the outcome in assay [1] is “inactive”; in assay [16], “inactive”; in [2] it was “inactive”; in assay [3], “inactive”; with CD40, CD40 (gene 958) [4], “inactive”; in [5] it was “inactive”. Moreover, the outcome in assay [6], in [7], in [8], in [9], in assay [10] and in assay [11] was inactive. The outcome is “inactive” in assay [12]; “inactive” with CD38, CD38 (gene 952); “inactive” in the assay with CD40, CD40 (gene 958) [13]; “inactive” with CD69, CD69 (gene 969); “inactive” in [14]; “inactive” in assay [15].

The values are drawn from PubChem BioAssay (EPA / NIEHS).
